In PubChem BioAssay (NCI):
This is part of a sample that, as a whole, favours compounds with a hit. Of some 83,000 tested, about 20% had one in any assay.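 Cell lines were cultured in 96-well plates, exposed to a single compound concentration, and assessed for percent growth 48 hours later.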 Active and inactive are the calls of the source. How the source made its calls: active means growth percent below 10; inactive means the rest.

How the values were obtained:
Experiment in all cases: NCI-60 one-dose screen, 48 h (100 = growth as untreated, 0 = no growth, -100 = all killed)
Conditions in all cases: 10 µM unless noted
RPMI-8226 leukemia = tested on: RPMI-8226 leukemia
OVCAR-8 ovarian = tested on: OVCAR-8 ovarian
OVCAR-5 ovarian = tested on: OVCAR-5 ovarian
OVCAR-4 ovarian = tested on: OVCAR-4 ovarian
SK-OV-3 ovarian = tested on: SK-OV-3 ovarian
IGROV1 ovarian = tested on: IGROV1 ovarian
OVCAR-3 ovarian = tested on: OVCAR-3 ovarian
HS 578T breast = tested on: HS 578T breast
NCI/ADR-RES ovarian = tested on: NCI/ADR-RES ovarian
T-47D breast = tested on: T-47D breast
BT-549 breast = tested on: BT-549 breast
MDA-MB-435 melanoma = tested on: MDA-MB-435 melanoma
SW-620 colon = tested on: SW-620 colon
MCF7 breast = tested on: MCF7 breast
HCT-116 colon = tested on: HCT-116 colon
HCC-2998 colon = tested on: HCC-2998 colon
KM12 colon = tested on: KM12 colon

Measured: growth

CN(C)[C@@H]1C(=O)C(C(N)=O)=C(O)[C@@]2(O)C(=O)C3=C(O)c4c(O)cc(CN5CCc6ccccc6C5)c(Cl)c4C[C@H]3C[C@@H]12
active: RPMI-8226 leukemia -46.2% | OVCAR-8 ovarian -80.9% | OVCAR-5 ovarian -87.1% | OVCAR-4 ovarian -44.5% | SK-OV-3 ovarian -93.3% | IGROV1 ovarian -73.2% | OVCAR-3 ovarian -83.3% | HS 578T breast -57.7% | NCI/ADR-RES ovarian -83.7% | T-47D breast -41.4% | BT-549 breast -83.3% | MDA-MB-435 melanoma -75.7% | SW-620 colon -72.4% | MCF7 breast -68.8% | HCT-116 colon -90.5% | HCC-2998 colon -67.1% | KM12 colon -82.9%

O=C(Nc1nc(-c2ccccc2)cs1)c1cc(-c2ccc(Br)cc2)nc2ccccc12
inactive: RPMI-8226 leukemia 39.9% | OVCAR-8 ovarian 57.1% | OVCAR-5 ovarian 81.7% | OVCAR-4 ovarian 57.6% | SK-OV-3 ovarian 51.6% | IGROV1 ovarian 59.4% | OVCAR-3 ovarian 63.4% | HS 578T breast 62.1% | NCI/ADR-RES ovarian 58.5% | T-47D breast 21.7% | BT-549 breast 60.3% | MDA-MB-435 melanoma 77.2% | SW-620 colon 51.6% | MCF7 breast 37.6% | HCT-116 colon 27.5% | HCC-2998 colon 87.7% | KM12 colon 67%

Cc1nn(-c2ccc(-c3ccc(OC(F)(F)F)cc3)cc2)c2nc(-c3ccccc3)nc(N)c12
inactive: RPMI-8226 leukemia 118% | OVCAR-8 ovarian 93% | OVCAR-5 ovarian 98.3% | OVCAR-4 ovarian 102% | SK-OV-3 ovarian 108% | IGROV1 ovarian 99.3% | OVCAR-3 ovarian 107% | HS 578T breast 115% | NCI/ADR-RES ovarian 90.8% | T-47D breast 78.5% | BT-549 breast 98.1% | MDA-MB-435 melanoma 102% | SW-620 colon 81.3% | MCF7 breast 94.3% | HCT-116 colon 96.7% | HCC-2998 colon 96.8% | KM12 colon 100%

CCO/C=N/S(=O)(=O)c1cc2c(cc1Cl)NC=NS2(=O)=O
inactive: RPMI-8226 leukemia 104% | OVCAR-8 ovarian 100% | OVCAR-5 ovarian 112% | OVCAR-4 ovarian 117% | SK-OV-3 ovarian 104% | IGROV1 ovarian 104% | OVCAR-3 ovarian 105% | HS 578T breast 101% | NCI/ADR-RES ovarian 109% | T-47D breast 105% | BT-549 breast 101% | MDA-MB-435 melanoma 97.5% | SW-620 colon 94.9% | MCF7 breast 96.2% | HCT-116 colon 103% | HCC-2998 colon 102% | KM12 colon 107%

C#Cc1cccc(Nc2ncnc3ccc(NC(=O)c4ccccc4)cc23)c1
inactive: RPMI-8226 leukemia 64.6% | OVCAR-8 ovarian 81.1% | OVCAR-5 ovarian 83.4% | OVCAR-4 ovarian 80.4% | SK-OV-3 ovarian 75.3% | IGROV1 ovarian 33.7% | OVCAR-3 ovarian 66.2% | HS 578T breast 102% | NCI/ADR-RES ovarian 69.8% | T-47D breast 61.4% | BT-549 breast 74.6% | MDA-MB-435 melanoma 84% | SW-620 colon 100% | MCF7 breast 72.1% | HCT-116 colon 76% | HCC-2998 colon 97.7% | KM12 colon 90%

C=C1C(=O)O[C@H]2[C@H]1CC/C(COC(=O)c1cccnc1)=C\CC[C@@]1(C)O[C@@H]21
inactive: RPMI-8226 leukemia 28.5% | OVCAR-8 ovarian 86.4% | OVCAR-5 ovarian 73.8% | OVCAR-4 ovarian 70% | SK-OV-3 ovarian 86.1% | IGROV1 ovarian 64.8% | OVCAR-3 ovarian 26.4% | HS 578T breast 89.9% | NCI/ADR-RES ovarian 93.5% | T-47D breast 55.7% | BT-549 breast 68.4% | MDA-MB-435 melanoma 49.7% | SW-620 colon 17.7% | MCF7 breast 21.4% | HCT-116 colon 15.9% | HCC-2998 colon 108% | KM12 colon 109%

CCc1ccc(OCc2ccccc2C(=O)Nc2ccc3nc(C)cc(N)c3c2)cc1
active: RPMI-8226 leukemia -45.4% | OVCAR-8 ovarian -60.7% | OVCAR-5 ovarian -95.4% | OVCAR-4 ovarian -84.3% | SK-OV-3 ovarian -97% | IGROV1 ovarian -71.5% | OVCAR-3 ovarian -92.4% | HS 578T breast -42% | NCI/ADR-RES ovarian -71.5% | T-47D breast -60% | BT-549 breast -91.9% | MDA-MB-435 melanoma -91.2% | SW-620 colon -64.3% | MCF7 breast -70.2% | HCT-116 colon -99.3% | HCC-2998 colon -76.8% | KM12 colon -78.9%

C=C(C)[C@@H]1CC[C@]2(C(=O)N3CCN(C)CC3)CC[C@]3(C)[C@H](CC[C@@H]4[C@@]5(C)C/C(=C/c6ccco6)C(=O)C(C)(C)[C@@H]5CC[C@]43C)[C@@H]12
inactive: RPMI-8226 leukemia 33.7% | OVCAR-8 ovarian 70.7% | OVCAR-5 ovarian 83.2% | OVCAR-4 ovarian 71.7% | SK-OV-3 ovarian 71.3% | IGROV1 ovarian 90.1% | OVCAR-3 ovarian 88.1% | HS 578T breast 66.4% | NCI/ADR-RES ovarian 69.8% | T-47D breast 72.7% | BT-549 breast 79.5% | MDA-MB-435 melanoma 72.8% | SW-620 colon 74% | MCF7 breast 36.1% | HCT-116 colon 46.9% | HCC-2998 colon 92.3% | KM12 colon 72.5%

COc1cc(C)ccc1Oc1nc(Nc2ccc(N3CCOCC3)cc2)ncc1N=Cc1cc(C(F)(F)F)cc(C(F)(F)F)c1
inactive: RPMI-8226 leukemia 69.7% | OVCAR-8 ovarian 63% | OVCAR-5 ovarian 75.7% | OVCAR-4 ovarian 71% | SK-OV-3 ovarian 43.3% | IGROV1 ovarian 33.4% | OVCAR-3 ovarian 76.5% | HS 578T breast 61.9% | NCI/ADR-RES ovarian 69.9% | T-47D breast 57.7% | BT-549 breast 89.4% | MDA-MB-435 melanoma 65.1% | SW-620 colon 80.5% | MCF7 breast 46.4% | HCT-116 colon 47.6% | HCC-2998 colon 91.6% | KM12 colon 55.3%

O=C(NCc1ccccc1)c1ccc2c(c1)NC(=O)[C@@H]1CCCN21
inactive: RPMI-8226 leukemia 105% | OVCAR-8 ovarian 106% | OVCAR-5 ovarian 100% | OVCAR-4 ovarian 112% | SK-OV-3 ovarian 111% | IGROV1 ovarian 104% | OVCAR-3 ovarian 101% | HS 578T breast 90.7% | NCI/ADR-RES ovarian 98.3% | T-47D breast 108% | BT-549 breast 110% | MDA-MB-435 melanoma 99.6% | SW-620 colon 96.4% | MCF7 breast 85.4% | HCT-116 colon 105% | HCC-2998 colon 88% | KM12 colon 84%

COc1ccc(NC(=O)c2ccc(Nc3ncnc4[nH]c(C)c(C)c34)cc2)cc1
inactive: RPMI-8226 leukemia 111% | OVCAR-8 ovarian 98.9% | OVCAR-5 ovarian 108% | OVCAR-4 ovarian 126% | SK-OV-3 ovarian 109% | IGROV1 ovarian 110% | OVCAR-3 ovarian 103% | HS 578T breast 113% | NCI/ADR-RES ovarian 103% | T-47D breast 89.2% | BT-549 breast 99.1% | MDA-MB-435 melanoma 108% | SW-620 colon 102% | MCF7 breast 100% | HCT-116 colon 106% | HCC-2998 colon 104% | KM12 colon 103%

COc1ccc(-n2cc(-c3ccc(Cl)c(Cl)c3)[nH]c2=O)cc1OC
inactive: RPMI-8226 leukemia 97.6% | OVCAR-8 ovarian 94.6% | OVCAR-5 ovarian 90% | OVCAR-4 ovarian 89.9% | SK-OV-3 ovarian 101% | IGROV1 ovarian 102% | OVCAR-3 ovarian 111% | HS 578T breast 102% | NCI/ADR-RES ovarian 105% | T-47D breast 92.1% | BT-549 breast 94.2% | MDA-MB-435 melanoma 99.7% | SW-620 colon 73.5% | MCF7 breast 84.7% | HCT-116 colon 90.4% | HCC-2998 colon 96% | KM12 colon 95.3%

Nc1c(C(=O)Nc2ccccn2)sc2nc3c(cc12)CCCCC3
inactive: RPMI-8226 leukemia 11.4% | OVCAR-8 ovarian 19.1% | OVCAR-5 ovarian 39.6% | OVCAR-4 ovarian 53.5% | SK-OV-3 ovarian 36.2% | IGROV1 ovarian 44.9% | HS 578T breast 30.5% | T-47D breast 36.4% | BT-549 breast 52.6% | SW-620 colon 30% | MCF7 breast 20.1% | HCT-116 colon 17.1% | HCC-2998 colon 30.7% | KM12 colon 18.8%
active: OVCAR-3 ovarian -3.52% | NCI/ADR-RES ovarian 9.19% | MDA-MB-435 melanoma -25.2%

C=C1C(=O)O[C@H]2[C@H]1CC/C(COC(=O)Nc1nc3ccccc3[nH]1)=C\CC[C@@]1(C)O[C@@H]21
inactive: RPMI-8226 leukemia 31.6% | OVCAR-8 ovarian 80.8% | OVCAR-5 ovarian 127% | OVCAR-4 ovarian 81.3% | SK-OV-3 ovarian 89.1% | IGROV1 ovarian 27.9% | OVCAR-3 ovarian 17.3% | HS 578T breast 94.5% | NCI/ADR-RES ovarian 92.1% | T-47D breast 50.3% | BT-549 breast 77.3% | MDA-MB-435 melanoma 45.8% | SW-620 colon 16.4% | MCF7 breast 20.1% | HCT-116 colon 12% | HCC-2998 colon 102% | KM12 colon 94.9%

O=C(Nc1cc(=O)[nH]c(=O)[nH]1)C(Cl)Cl
inactive: RPMI-8226 leukemia 101% | OVCAR-8 ovarian 102% | OVCAR-5 ovarian 112% | OVCAR-4 ovarian 112% | SK-OV-3 ovarian 107% | IGROV1 ovarian 108% | OVCAR-3 ovarian 113% | HS 578T breast 95.4% | NCI/ADR-RES ovarian 111% | T-47D breast 91.4% | BT-549 breast 107% | MDA-MB-435 melanoma 110% | SW-620 colon 100% | MCF7 breast 97.1% | HCT-116 colon 107% | HCC-2998 colon 92.4% | KM12 colon 107%

Cc1[nH]c2ncnc(Oc3ccc(NC(=O)Nc4ccc(Cl)c(C(F)(F)F)c4)cc3)c2c1C
inactive: RPMI-8226 leukemia 44.7% | OVCAR-8 ovarian 52% | OVCAR-5 ovarian 98% | OVCAR-4 ovarian 90.1% | SK-OV-3 ovarian 91.9% | IGROV1 ovarian 54.6% | OVCAR-3 ovarian 56.3% | HS 578T breast 73.8% | NCI/ADR-RES ovarian 64.5% | T-47D breast 36.9% | BT-549 breast 79.4% | MDA-MB-435 melanoma 45.4% | SW-620 colon 77.9% | MCF7 breast 31.6% | HCT-116 colon 42.4% | HCC-2998 colon 60.5% | KM12 colon 27.3%
